The source of these data is PubChem BioAssay (EPA / NIEHS).

What all share (settings): mRNA level, 48 h; actives raise or lower the signal
Read-out in assay [1]: CYP3A5 (gene 1577)
In words: LTEA_HepaRG_CYP3A5: Life Technologies and Expression Analysis (LTEA) Assay for CYP3A5 using HepaRG (AID 2283493). In short, it runs like this:
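Differentiated HepaRG cells in serum-free induction medium were dosed 48 h with test chemicals (8-point half-log series, top 100 uM, 0.5% DMSO, duplicate). CYP3A5 mRNA measured by qRT-PCR, normalized to ACTB, GAPDH, POLR2A; bidirectional fit versus DMSO.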

Read-out in assay [2]: Fatty Acid-Binding Protein 1 (FABP1), FABP1 (gene 2168)
In words: LTEA_HepaRG_FABP1: Life Technologies and Expression Analysis (LTEA) Assay for Fatty Acid-Binding Protein 1 (FABP1) using HepaRG (AID 2283494). The essentials: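 Differentiated human HepaRG cells were exposed in duplicate for 48 h in serum-free induction medium to 8-point half-log concentration series topping at 100 uM in 0.5% DMSO. FABP1 mRNA measured by TaqMan qRT-PCR, normalized to ACTB/GAPDH/POLR2A; bidirectional fit versus DMSO.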

Read-out in assay [3]: Cytochrome P450 4A22 (Homo sapiens) (UniProt Q5TCH4)
In words: LTEA_HepaRG_CYP4A22: Life Technologies and Expression Analysis (LTEA) Assay for Cytochrome P450 4A22 (CYP4A22) using HepaRG (AID 2283495). In short, it runs like this: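 Cryopreserved HepaRG cells, plated and cultured 48 h, then switched to serum-free induction medium and treated 48 h (duplicates, up to 100 uM, half-log steps, 0.5% DMSO). Expression change of CYP4A22 was fitted bidirectionally against vehicle.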

Read-out in assay [4]: Cytochrome P450 7A1 (Homo sapiens) (UniProt P22680)
The assay is described as follows: LTEA_HepaRG_CYP7A1: Life Technologies and Expression Analysis (LTEA) Assay for Cytochrome P450 7A1 (CYP7A1) using HepaRG (AID 2283496). In short, it runs like this: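 Gene expression endpoint in human HepaRG liver cells treated for 48 h with test chemicals (up to 100 uM, 0.5% DMSO). Values come from bidirectional concentration-response fitting versus DMSO.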

Read-out in assay [5]: Glutathione S-Transferase (GSTA2), GSTA2 (gene 2939)
In words: LTEA_HepaRG_GSTA2: Life Technologies and Expression Analysis (LTEA) Assay for Glutathione S-Transferase (GSTA2) using HepaRG (AID 2283497). In short, it runs like this: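 Human HepaRG cells, plated 48 h, then exposed in serum-free induction medium for 48 h to eight half-log concentrations up to 100 uM in 0.5% DMSO, duplicate. GSTA2 mRNA by qRT-PCR, normalized to ACTB/GAPDH/POLR2A; bidirectional fit versus DMSO.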

Read-out in assay [6]: Glutamate-cysteine ligase catalytic (GCLC), GCLC (gene 2729)
In words: LTEA_HepaRG_GCLC: Life Technologies and Expression Analysis (LTEA) Assay for Glutamate-cysteine ligase catalytic (GCLC) using HepaRG (AID 2283498). In short, it runs like this:
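Differentiated human HepaRG cells, plated 48 h then switched to serum-free induction medium, were exposed in duplicate for 48 h to 8 half-log concentrations topping at 100 uM in 0.5% DMSO. GCLC mRNA was quantified by qRT-PCR against ACTB, GAPDH and POLR2A.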

Read-out in assay [7]: growth arrest and DNA damage 45 (GADD45G), GADD45G (gene 10912)
The assay is described as follows: LTEA_HepaRG_GADD45G: Life Technologies and Expression Analysis (LTEA) Assay for growth arrest and DNA damage 45 (GADD45G) using HepaRG (AID 2283499). In short, it runs like this: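 Human hepatic HepaRG line treated 48 h with chemicals (eight concentrations, half-log steps from 100 uM); transcript induction or repression of GADD45G scored by qRT-PCR versus DMSO vehicle.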

Read-out in assay [8]: Glutamate-cysteine ligase regulatory (GCLM), GCLM (gene 2730)
The assay is described as follows: LTEA_HepaRG_GCLM: Life Technologies and Expression Analysis (LTEA) Assay for Glutamate-cysteine ligase regulatory (GCLM) using HepaRG (AID 2283500). In short, it runs like this:
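Differentiated human HepaRG cells exposed 48 h in serum-free induction medium to 8-point half-log concentrations (top 100 uM, 0.5% DMSO), in duplicate. GCLM mRNA quantified by qRT-PCR, normalized to ACTB, GAPDH, POLR2A; bidirectional fitting versus DMSO.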

Read-out in assay [9]: Glutathione S-transferase M3 (GSTM3), GSTM3 (gene 2947)
In words: LTEA_HepaRG_GSTM3: Life Technologies and Expression Analysis (LTEA) Assay for Glutathione S-transferase M3 (GSTM3) using HepaRG (AID 2283501). In short, it runs like this:
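Changes in GSTM3 expression, an oxidative-stress marker, were scored by bidirectional curve fitting against 0.5% DMSO vehicle. Human HepaRG cultures received chemicals for 48 h in duplicate, highest concentration 100 uM with half-log dilutions.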

Read-out in assay [10]: Heat shock 70 kDa protein 1 (HSPA1A), gene 3303
The assay is described as follows: LTEA_HepaRG_HSPA1A: Life Technologies and Expression Analysis (LTEA) Assay for Heat shock 70 kDa protein 1 (HSPA1A) using HepaRG (AID 2283502). The essentials:
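Differentiated human HepaRG cells in serum-free induction medium were exposed in duplicate for 48 h to eight concentrations (top 100 uM, half-log steps, 0.5% DMSO). HSPA1A mRNA was quantified by qRT-PCR, normalized to ACTB, GAPDH and POLR2A, and fitted bidirectionally against DMSO.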

The source made the active and inactive calls. Rule for the calls: active = hit-call score of the fitted dose curve at least 0.9, where 1 is the maximum; inactive = score below 0.9.

Broadly, the AC50 is the midpoint of the concentration-response curve, whichever way the signal moves. `CN(C)c1ccc(Cc2ccc(N(C)C)cc2)cc1`: the result in assay [1], in assay [2], in [4], in [5], in assay [6] and in assay [8] was inactive. The compound was classed as inactive in assay [9] and in [10]. Moreover, the AC50 in assay [3] and in assay [7] was 50 µM (active) in each case.
On to `Oc1ccc2c(c1)-c1ccccc1C2`, for which the compound was called inactive in [1], in assay [2], in assay [3], in assay [5], in assay [6] and in assay [7]. Besides, the result in assay [8], in [9] and in [10] was inactive. Further, the AC50 in assay [4] was 4.87 µM (active).
Take `CCn1nc(Cc2ccccc2)cc1C1CCN(C[C@H]2C[C@H](N(C)[C@@H](C(=O)O)C(C)C)C[C@@H]2c2cccc(F)c2)CC1`: the outcome in assay [1], in assay [2], in assay [6], in [8], in [9] and in [10] was inactive. Besides, the AC50 was 43.5 µM (active) in assay [3], 13.4 µM (active) in assay [4], 50 µM (active) in [5] and 76.1 µM (active) in assay [7].
For the compound `COc1ccc(/C=C/S(=O)(=O)NC(=O)c2ccc(C)cc2Cl)cc1`, the call in assay [1], in assay [2], in [3], in [4], in assay [6] and in assay [7] was inactive. For the same compound, the result in assay [8], in assay [9] and in assay [10] was inactive. Also, in assay [5], the AC50 was 80.8 µM (active).
Turning to `CC1(C)C(=O)N(Br)C(=O)N1Br`, the compound was called inactive in assay [1], in assay [2], in assay [3], in assay [4], in assay [5] and in assay [6]. In addition, the compound was classed as inactive in [7], in [8], in assay [9] and in assay [10].
For `O=C1CCCCCN1`, the result in [1], in assay [2], in assay [3], in assay [4], in assay [5] and in [6] was inactive. For the same compound, the result in [7], in [8], in [9] and in assay [10] was inactive.
On to `Cn1cnc([N+](=O)[O-])c1Sc1ncnc2nc[nH]c12`, for which the compound was classed as inactive in assay [1], in assay [6], in assay [8], in assay [9] and in assay [10]. In addition, the concentration at half-maximal activity (AC50) in assay [2] is 27 µM (active); in assay [3], 0.238 µM (active); in assay [4], 2.09 µM (active); in [5], 1.35 µM (active); in assay [7] it was 1.11 µM (active).
With `CCOc1cccc(-n2cc(C(=O)N3CCN(c4cc(C(=O)O)c5ccccc5c4)CC3)nc2-c2ccc(C)cc2)c1`, the AC50 was 80.5 µM (active) in [1]; 30.2 µM (active) in assay [2]; 29.8 µM (active) in [3]; 33.6 µM (active) in [4]; 32.3 µM (active) in assay [5]; 79.2 µM (active) in [6]. For the same compound, the AC50 in [7] is 13.1 µM (active); in [8], 11.5 µM (active); in [10], 86.5 µM (active). Further, the compound was classed as inactive in assay [9].
Turning to `CCOCCO`, the compound was classed as inactive in [1], in [2], in assay [3], in assay [4], in assay [5] and in assay [6]. For the same compound, the result in [7], in assay [8], in [9] and in assay [10] was inactive.
`Cc1ccc(S(=O)(=O)O)cc1C`: the call in assay [1], in [2], in assay [3], in assay [4], in [5] and in assay [6] was inactive. In addition, the result in assay [7], in assay [8], in assay [9] and in assay [10] was inactive.
As to `O=C(OC[C@H]1O[C@@H](OC(=O)c2cc(O)c(O)c(OC(=O)c3cc(O)c(O)c(O)c3)c2)[C@H](OC(=O)c2cc(O)c(O)c(OC(=O)c3cc(O)c(O)c(O)c3)c2)[C@@H](OC(=O)c2cc(O)c(O)c(OC(=O)c3cc(O)c(O)c(O)c3)c2)[C@@H]1OC(=O)c1cc(O)c(O)c(OC(=O)c2cc(O)c(O)c(O)c2)c1)c1cc(O)c(O)c(OC(=O)c2cc(O)c(O)c(O)c2)c1`, the AC50 is 4.94 µM (active) in assay [1]; 7.91 µM (active) in assay [2]; 12.4 µM (active) in assay [3]; 9.29 µM (active) in assay [4]; 25.6 µM (active) in assay [7]; 15.2 µM (active) in assay [8]. Further, the compound was classed as inactive in assay [6], in assay [9] and in assay [10].
Take `COC(=O)c1ccccc1O`: the call in [2], in assay [3], in assay [4], in assay [5], in [6] and in assay [7] was inactive. Moreover, the call in [8], in assay [9] and in assay [10] was inactive.
For `CNCc1ccc(NC(=O)c2c[nH]c3c2C(=O)CCC3)cc1`, the compound was called inactive in assay [1], in assay [2], in assay [3], in [4], in assay [5] and in assay [6]. For the same compound, the compound was classed as inactive in [7], in assay [8], in assay [9] and in assay [10].
As for `O=P(OC(CCl)CCl)(OC(CCl)CCl)OC(CCl)CCl`, the AC50 in [2] is 72.9 µM (active); in assay [3] it was 79 µM (active); in assay [4], 76.9 µM (active); in [5], 75.6 µM (active); in [6], 89.5 µM (active); in [7], 94.3 µM (active). Also, the AC50 in [8] is 83.9 µM (active). The result in assay [9] and in assay [10] was inactive.
For the compound `Cc1[nH]cnc1C[C@H]1CCc2c(C)c3ccccc3n2C1=O`, the AC50 in assay [2] was 17.1 µM (active); in assay [3], 18.9 µM (active); in [4] it was 22.6 µM (active); in assay [5], 30.5 µM (active); in assay [6] it was 29.7 µM (active); in [7], 81.1 µM (active). Also, in [10], the AC50 was 56.9 µM (active). For the same compound, the call in assay [8] and in assay [9] was inactive.
As to `CCOC(=O)CC(CC(=O)OCC)(OC(C)=O)C(=O)OCC`, the result in assay [2], in [3], in [4], in assay [5], in assay [6] and in [7] was inactive. Further, the call in [8], in assay [9] and in assay [10] was inactive.
On to `CCCCCCCCCCCCCCCO`, for which the compound was called inactive in assay [2], in assay [3], in assay [4], in [5], in assay [6] and in assay [7]. In addition, the compound was classed as inactive in assay [8], in [9] and in [10].
As to `CC(C)CCO`, the compound was called inactive in assay [1], in assay [2], in [5], in assay [6], in [7] and in assay [8]. Also, the compound was called inactive in [9] and in assay [10].
`CC(=O)OCCC(C)C`: the result in [2], in assay [3], in assay [4], in assay [5], in assay [6] and in assay [7] was inactive. In addition, the call in assay [8], in [9] and in [10] was inactive.
